Only a selection was taken, and hits are over-represented in it overall.
Pf apPOL block: Pf-apPOL inhibitors, biochemical, fluorescence; Plasmodium falciparum apicoplast DNA polymerase (apPOL); Recombinant Pf-apPOL, molecular beacon fluorescence, 1.5 h; inhibition, % at 10 µM; 210,000 tested, 0.25% active
mHTT CaM bind: mutant huntingtin-calmodulin interaction inhibitors – biochemical, AlphaScreen, primary screen; P42858; AlphaScreen His-mHTT/GST-CaM binding, luminescence; inhibition, % at 15 µM; 190,000 tested, 3.6% active; AID 1671202, 2021
A number is an active result; – = inactive; · = no result shown. Cut-off read from the data, not from the text of the source: active = inhibition above about 50%; inactive = the rest.

SMILES | Pf apPOL block | mHTT CaM bind
Cc1cc(-c2nnc(SCC(N)=O)o2)c(C)o1 | – | –
COc1cccc(C2=CC(c3ccc(OC)cc3OC)n3ncnc3N2)c1 (stereo unspecified) | – | –
COc1ccccc1N=Cc1ccc(O)c2c1OC(N)=C(C#N)C2c1cccc([N+](=O)[O-])c1 (stereo unspecified) | – | 77.0
Cc1ccc(C(=O)N2CCC(N3CCN(Cc4ccc(F)cc4)C3=O)CC2)cc1 | – | –
Cc1cc(F)c(F)cc1C(=O)N1CCCCC1C (stereo unspecified) | – | –
CCc1ccc(N2CC34C=CC(O3)C(C(=O)OC)C4C2=O)cc1 (stereo unspecified) | – | –
c1ccc(-n2cc(-c3nc4ccccc4o3)cn2)cc1 | – | –
O=c1c2cnc3ccccc3c2[nH]n1-c1ccc(Cl)cc1 | – | –
COc1cccc(C(=O)N2CCC(CCOc3ccccc3)CC2)c1 | – | –
N#CC1=C(N)Oc2c(C=Nc3ccccc3)ccc(O)c2C1c1ccccc1[N+](=O)[O-] (stereo unspecified) | – | 100.0
O=C(Nc1ccc(F)cc1)O[C@@H]1C[C@H]2C[C@@H]1[C@H]1CCCCN1C2 | – | –
COc1ccc(-c2cc(C(F)(F)F)nc(-n3nc(C)c([N+](=O)[O-])c3C)n2)cc1 | – | –
CC(=O)c1cccc(NC(=O)N2CCC(c3nc(C(=O)N4CCCC4)c(C)o3)CC2)c1 | – | –
Cc1cc(/C=C2\SC(=Nc3ccccc3)NC2=O)c(C)n1-c1cccc([N+](=O)[O-])c1 | – | –
CC(C)CN(CC(C)C)C(=O)c1noc2c1CCCC2 | – | –
CCOc1cc(/C=C2\SC(=O)NC2=O)ccc1OCc1ccccc1 | – | –
CC1(C(=O)NCc2cccs2)Oc2cccnc2NC1=O (stereo unspecified) | – | –
COc1ccc(CCN2C(=O)CSC2c2ccc(Cl)c(Cl)c2)cc1OC (stereo unspecified) | – | 100.0
O=C(O)c1cc(-n2c(/C=C/c3ccccc3)nc3ccccc3c2=O)ccc1Cl | – | –
O=C1OC(c2ccccc2Br)=N/C1=C\C=C\c1ccccc1 | – | –
CC1CCC(NC(=O)C2CCCN(S(=O)(=O)N3CCCC3)C2)CC1 (stereo unspecified) | – | –
CC(C)(C)OC(=O)Cn1c2ccccc2c2cc(N)ccc21 | – | 73
CC(C)(C)N=C1Nc2ccccc2CNC12CCN(C(=O)Cc1ccccc1)C2 (stereo unspecified) | – | –
Cc1cccc(Nc2nc(-c3ccc(C)c(C)c3)cs2)c1 | – | 54.7
CCN(CC)C(=O)CC[C@H]1CC[C@]2(CCCN(Cc3ccc(Br)cc3)C2)O1 | – | –
SMILES | Pf apPOL block | mHTT CaM bind
CCn1ccc2sc(C)c(C(=O)N3CCN(c4ccccc4F)CC3)c2c1=O | – | –
Fc1ccc(C2=CC(c3ccccc3OC(F)F)n3ncnc3N2)cc1 (stereo unspecified) | – | –
CCC(C)NC(=O)c1cnn2c(C)c(Cc3cccc(Br)c3)c(C)nc12 (stereo unspecified) | – | 74
Cc1ccc(S(=O)(=O)N2CCC(c3noc(-c4ccc(F)cc4)n3)CC2)cc1 | – | –
Cc1ccc(C(=O)N2CCC(n3c(-c4ccco4)nc4cccnc43)C2)cc1C (stereo unspecified) | – | 72.0
Cc1oc2c3c(ccc2c(=O)c1-c1ccccc1)OCN(CC1CCCO1)C3 (stereo unspecified) | – | –
O=[N+]([O-])c1cccc2c1NC(c1ccccc1F)C1CC=CC21 (stereo unspecified) | – | 75.0
Cn1c(C(=O)NCCCN2CCCCC2)cc2c1CCN(Cc1cccc(F)c1)C2 | – | 83
CCOc1nccnc1N1CCC(N(C)C(=O)c2cnccn2)C1 (stereo unspecified) | – | –
CCC1CCCCN1C/C=C/c1ccc(N(C)C)cc1 (stereo unspecified) | – | 68
CCC(=O)N(CCC(c1ccc2c(c1)OCO2)c1ccccc1OC)Cc1ccc2c(c1)OCO2 (stereo unspecified) | – | –
Cc1[nH]c2ccccc2c1C(c1ccco1)c1c(C)[nH]c2ccccc12 | – | 55.0
O=C(c1nn2c(c1Cl)NC(c1ccccc1)CC2C(F)(F)F)N1CCCCCC1 (stereo unspecified) | – | –
CCCSc1nnc2c(n1)OC(c1ccco1)Nc1ccccc1-2 (stereo unspecified) | – | –
O=C(Nc1cc(-c2ccccn2)no1)c1ccc(Cl)cc1 | – | –
Cc1ccc(C2C(C#N)=C(N)Oc3n[nH]c(-c4ccccc4)c32)s1 (stereo unspecified) | – | –
Cc1ccc(-c2nc(C(=O)NC(C)C)c3n2CCCCC3)cc1 | – | –
COc1ccccc1NC(=O)c1c(NCc2cccnc2)sc2c1CCCC2 | – | 71.0
O=C(NCC(F)(F)F)C1CCN(C(=O)NCc2ccccc2)CC1 | – | –
CCCc1nc2cccnc2n1C1CCN(C(=O)CCc2ccc(OC)cc2)C1 (stereo unspecified) | – | –
CN(Cc1ccccc1)C(=O)C1CCN(c2ccc(Cl)cc2)C1=O (stereo unspecified) | – | –
COc1cc([N+](=O)[O-])ccc1N1C(=O)C2C3C=CC(CC3)C2C1=O (stereo unspecified) | – | –
N#Cc1ccc(CNC(=S)Nc2ccc(Cl)c(Cl)c2)cc1 | 61.1 | ·
O=C1/C(=C/c2cc([N+](=O)[O-])ccc2Cl)Sc2ccccc21 | – | –
C=CCN(c1ccccc1)S(=O)(=O)c1ccc2[nH]cc(C(=O)NCCCC)c(=O)c2c1 | – | –
SMILES | Pf apPOL block | mHTT CaM bind
Cc1cc(NS(=O)(=O)c2ccc(NC(=O)C3CC3)cc2)nc(C)n1 | – | –
COc1ccc(CNC(=O)C2CC(c3cc(OC)c(OC)c(OC)c3)=NO2)cc1 (stereo unspecified) | – | –
O=c1c2c(nc(NCCCO)n1-c1ccccc1)-c1ccccc1CC21CCCCC1 | – | –
Clc1ccc(C=Nc2c(-c3ccco3)nc3ccccn23)cc1 | – | 55.0
CCCN(CCC)C(=O)N1CCNC1=O | · | –
COc1ccc(C)cc1NC(=O)C(NS(=O)(=O)c1cccs1)C(C)C (stereo unspecified) | – | –
CN(C)c1ccc(C(CNC(=O)C(=O)NCC2CCCO2)N2CCc3ccccc32)cc1 (stereo unspecified) | – | 65
C=CCNC(=O)c1c[nH]c2ccc(S(=O)(=O)N(C)c3ccc(Cl)cc3)cc2c1=O | – | 53.0
O=[N+]([O-])c1c(Cl)cc(O)c2c1C1C=CCC1C(c1ccc(Cl)cc1)N2 (stereo unspecified) | – | 88.0
Cc1csc(SCc2cc(=O)c(OC(=O)c3cccc([N+](=O)[O-])c3)co2)n1 | – | –
O=C(c1ccc2c(c1)OCO2)n1cccn1 | 66.5 | –
CCOc1ccc(/C=C2/C(=O)ON=C2C)cc1Cl | – | 67
Cc1sc2nc(C)n(Cc3csc(-c4ccc(Cl)cc4)n3)c(=O)c2c1C | – | –
COCCCNC(=O)c1ccc2c(c1)ncn2-c1ccc(C)c(Cl)c1 | – | –
COc1ccccc1NC(=O)c1csc(-c2ccc(C)n2C)n1 | – | –
COc1ccc(C(=O)CC2(O)C(=O)N(CCc3ccccc3)c3ccccc32)cc1[N+](=O)[O-] (stereo unspecified) | – | 71.1
O=c1oc2cc3occ(-c4ccc(F)cc4)c3cc2c2c1CCCC2 | – | –
